We go through 33 compounds from PubChem BioAssay (NCI).

The structures appear in SMILES notation. Compounds without any hit were thinned out: in the full panel of roughly 83,000, 20% have a hit.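 Method: cells in 96-well plates; compound added at one concentration; 48 h incubation; percent growth measured; values under 10 scored active.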 Values without a mark were called inactive. Active and inactive are the calls of the source.

The test system of the first assay is NCI-H322M lung. The assay is described as follows: NCI-60 one-dose screen, 48 h (100 = growth as untreated, 0 = no growth, -100 = all killed). Conditions: 10 µM.
In the case of `COc1cc(C2CC(c3ccc(C)cc3)=Nc3c(N)nc(N)nc3N2)ccc1Oc1nc(Nc2ccc(F)cc2)nc(N(C)C)n1` (stereo not drawn), the growth was 86.6%.

`O=c1c2ccccc2nc(COc2ccccc2)n1/N=C/c1ccc(N2CCCC2)cc1`: the growth is 91.2%.

On to `CCN1CCN(c2ccc(NC(=O)Nc3ccc4c(c3F)CCN4c3ccnc(C(=O)NC)c3)cc2C(F)(F)F)CC1`, for which the growth is 90.5%.

For the compound `O=c1[nH]c2ccccc2cc1CSc1ccc(Nc2nccc(-c3ccc4ccccc4c3)n2)cc1`, the growth is 70.1%.

As for `O=C(CNc1nc(-c2ccccc2)cs1)Nc1cccc(Cl)c1`, the growth is 62.3%.

In the case of `O=c1[nH]c2ccccc2cc1CSc1ccc(Nc2nccc(-c3ccc(Cl)cc3)n2)cc1`, the growth was 0.401% (active).

On to `O=C1Nc2cc(-c3ccc(NC(=O)c4cccc([N+](=O)[O-])c4)cc3)ccc2/C1=C/c1ccc[nH]1`, for which the growth was 102%.

As to `COc1ccc(-c2ccc(/C=N/NC(=O)c3[nH]c4ccc(Br)cc4c3-c3ccccc3)o2)cc1`, the growth was 70.4%.

As for `CN1CCN(c2ccc(C(=O)/C=C/c3cc(C(F)(F)F)ccc3Cl)cc2)CC1`, the growth was -94.8% (active).

In the case of `COc1ccc(-c2cc(-c3cc(C(=O)c4ccccc4)n4ccc(C)cc34)nc(N)c2C#N)cc1`, the growth is 83.7%.

In the case of `O=C(Nc1ccc(I)cc1)Nc1nc2ccc([N+](=O)[O-])cc2s1`, the growth was -86.6% (active).

With `CCCCCCCCCCCCCCCCCCCC(=O)NCCc1c[nH]c2ccc(O)cc12`, the growth is 114%.

Another assay relates to HOP-62 NSCLC. The description is as above. Conditions: 10 µM.
Take `COc1cccc(-c2ccnc(/N=C(\N)Nc3ccc(S(=O)(=O)Nc4nc(C)cc(C)n4)cc3)n2)c1`: the growth is 84.6%.

As to `COC(=O)c1c(C(=O)OC)c2n(c1C)[C@@H]([C@@H](C)[C@H]1CC[C@H]3[C@@H]4CCC5=CC(=O)CC[C@]5(C)[C@H]4CC[C@]13C)SC2`, the growth is 64.1%.

For `Cc1ccc(-c2cc(C(=O)N=Nc3c(O)[nH]c4ccc(Br)cc34)c3ccccc3n2)cc1`, the growth was 86.1%.

As to `COc1ccc(-c2c(N)c(=O)n(C)c3ccccc23)cc1`, the growth is 75.3%.

For `O=c1cc(-c2ccccc2)oc2cc(OCCCNCc3ccccc3)cc(O)c12`, the growth was 21.3%.

With `COc1cccc2nc(Nc3cccc(NC(=O)c4ccc(CN5CCCN(C)CC5)c(C(F)(F)F)c4)c3)ccc12`, the growth is -74.7% (active).

For `COc1ccc(-c2cc(-c3cc(C(=O)c4ccc(Br)cc4)n4ccc(C)cc34)nc(N)c2C#N)cc1`, the growth was 95.1%.

As for `O=C1CCC(N2Cc3c(NCc4ccc(-c5ccccc5)cc4)cccc3C2=O)C(=O)N1` (stereo not drawn), the growth is 74.4%.

For `COc1ccc(CN2[C@@H](C(=O)NCc3ccc(C(=O)NO)cc3)Cc3c([nH]c4ccccc34)[C@@H]2C2CC2)cc1`, the growth is 24%.

`CCOC(=O)c1c(CSc2ccccc2)n(C)c2cc(CN(C)C)c(O)c(CN(C)C)c12`: the growth was 72.2%.

For the compound `CCOC(=O)CNC(=O)CN(Cc1ccccc1)C(=O)[C@@]1(C)CCC[C@]2(C)[C@H]3C[C@H]4C(C(C)C)=C[C@]3(CC[C@H]21)[C@@H]1C(=O)OC(=O)[C@@H]14`, the growth was 82.8%.

Consider `CC(=O)Nc1ccc(-c2cn(-c3cccc(C(=O)Nc4cc(C(F)(F)F)cc(C(F)(F)F)c4)c3)nn2)cn1`, for which the growth was -61.1% (active).

`NS(=O)(=O)c1ccc(N=Nc2c(O)n(CC(=O)Nc3ccccc3Br)c3ccccc23)cc1`: the growth is 37.6%.

Turning to `N#Cc1c(Cl)nc(SCc2ccc(F)cc2)nc1-c1ccc(F)cc1`, the growth was 101%.

Regarding `CN(C)c1ccc(/C=C/C(=O)c2ccc(NC(=O)CN3C(=O)NC(C)(c4ccccc4)C3=O)cc2)cc1` (stereo not drawn), the growth is 88.9%.

`COc1ccc(/C=C/C(=O)c2ccc(N3CCN(C)CC3)cc2)c(C(F)(F)F)c1`: the growth was 79.6%.

As to `Clc1ccc(/C=N/Nc2ncnc3sc4c(c23)CCN(Cc2ccccc2)C4)cc1`, the growth is -33.5% (active).

Turning to `COc1cccc(/C=N/NC(=O)c2ccc3nc(-c4ccc(Cl)cc4)[nH]c3c2)c1O`, the growth was -91.9% (active).

For `COc1ccc(-c2nc(S(=O)(=O)c3ccc(C)cc3)c(S(=O)(=O)CC(=O)N(C)Cc3ccccc3)o2)cc1`, the growth was 82.1%.

As to `CC1=C2C(=C[C@@](C)(CO)[C@@H]2O)/C(=N\N)[C@](C)(O)C12CC2`, the growth is -27% (active).

On to `CC(=O)c1ccc(Nc2nc(SC(C)C)nc(-c3ccccc3)c2C#N)cc1`, for which the growth was -27.8% (active).
